± gives the standard deviation of the averaged measurements.
Key:
Assay in all cases: cell viability (% of vehicle); higher = less cytotoxic
HCI01 [1] = cells of a triple-negative basal-like breast cancer xenograft; details: 10 µM; 72 h
HCI03 = cells of an ER-positive luminal breast cancer xenograft; details: 10 µM; 72 h
HCI09 = cells of a triple-negative luminal androgen receptor type breast cancer xenograft; details: 10 µM; 72 h
HCI11 = cells of an ER-positive luminal breast cancer xenograft; details: 10 µM; 72 h
HCI13 = cells of an ER-positive luminal breast cancer xenograft; details: 10 µM; 72 h
HCI16 = cells of a triple-negative basal-like breast cancer xenograft; details: 10 µM; 72 h
UCD52 [2] = cells of a triple-negative basal-like breast cancer xenograft; details: 10 µM; 72 h
WHIM2 [3] = cells of a triple-negative basal-like breast cancer xenograft; details: 10 µM; 72 h
WHIM30 [4] = cells of a triple-negative basal-like breast cancer xenograft; details: 10 µM; 72 h
HCI01 [5] = details: 1 µM; 72 h
UCD52 [6] = details: 1 µM; 72 h
WHIM2 [7] = details: 1 µM; 72 h
WHIM30 [8] = details: 1 µM; 72 h

| SMILES | cell viability (HCI01 [1]) | cell viability (HCI03) | cell viability (HCI09) | cell viability (HCI11) | cell viability (HCI13) | cell viability (HCI16) | cell viability (UCD52 [2]) | cell viability (WHIM2 [3]) | cell viability (WHIM30 [4]) | cell viability (HCI01 [5]) | cell viability (UCD52 [6]) | cell viability (WHIM2 [7]) | cell viability (WHIM30 [8]) |
| --- | --- | --- | --- | --- | --- | --- | --- | --- | --- | --- | --- | --- | --- |
| CCCC1CC(=O)N(C(CC)C(N)=O)C1 (configuration not stated) [Brivaracetam] | 98 ± 7 | 163 | 97.1 ± 1.8 | 89.3 | 87.83 ± 0.76 | 101 | 106 ± 1.4 | 98.2 ± 12 | 128 ± 11 |  |  |  |  |
| C[N+]1(C)CCCC(OC(=O)C(O)(c2ccccc2)c2ccccc2)C1.[Br-] (configuration not stated) [Mepenzolate Bromide] | 109 ± 6.9 | 133 | 103 ± 5.9 | 108 | 133 ± 27 | 108 | 87.5 ± 8.5 | 98.1 ± 7.5 | 128 ± 2.7 |  |  |  |  |
| C[C@@H]1CC[C@H]2[C@@H](C)C(=O)O[C@@H]3OC4(C)CC[C@@H]1[C@]32OO4 [Artemisinine] | 125 ± 38 | 139 | 91.1 ± 1.5 | 102 | 95.7 ± 11 | 153 | 97.45 ± 0.15 | 93.9 ± 15 | 96.3 ± 17 |  |  |  |  |
| CN1c2ccccc2C(NCCCCCCC(=O)[O-])c2ccc(Cl)cc2S1(=O)=O.[Na+] (configuration not stated) [Tianeptine sodium] | 132 ± 22 | 134 | 95.1 ± 10 | 122 | 95.95 ± 0.8 | 120 | 122 ± 4.6 | 85.3 ± 8 | 142.2 ± 0.38 |  |  |  |  |
| CC(C)NCC(O)c1ccccc1Cl.Cl (configuration not stated) [Clorprenaline HCL] | 104 ± 18 | 121 | 73.1 ± 30 | 93.9 | 83.1 ± 11 | 104 | 90.6 ± 16 | 88.3 ± 13 | 103 ± 2.4 |  |  |  |  |
| CNCC(=O)c1ccc(O)c(O)c1.Cl [Adrenalone HCl] | 111 ± 21 | 116 | 104 ± 15 | 107 | 88.5 ± 7.3 | 152 | 99.9 ± 5.5 | 87.8 ± 1.7 | 106 ± 7.2 |  |  |  |  |
| N#Cc1ccccc1-c1cc(-c2ccccn2)cn(-c2ccccc2)c1=O [Perampanel] | 102 ± 10 | 89.9 | 85.1 ± 33 | 94 | 83.3 ± 4.5 | 70.4 | 79.2 ± 12 | 89.14 ± 0.86 | 97 ± 4.1 |  |  |  |  |
| Cc1cccc(C(C)c2cnc[nH]2)c1C.Cl (configuration not stated) [Dexmedetomidine HCl] | 110 ± 1.2 | 103 | 91.2 ± 26 | 103 | 82.7 ± 11 | 89.9 | 86.7 ± 1.2 | 72.3 ± 17 | 112.3 ± 0.75 |  |  |  |  |
| CCNCC.O=S(=O)(O)c1cc(O)ccc1O [Ethamsylate] | 162 ± 90 | 124 | 99.4 ± 7 | 98 | 97.8 ± 10 | 126 | 109 ± 13 | 92.2 ± 12 | 103 ± 4.7 |  |  |  |  |
| CC1CNCCc2ccc(Cl)cc21.Cl (configuration not stated) [Lorcaserin HCl] | 96.6 ± 5.8 | 110 | 100 ± 5.7 | 81.3 | 94.9 ± 12 | 106 | 90.3 ± 3.9 | 82.89 ± 0.73 | 111.3 ± 0.19 |  |  |  |  |
| C=C1CC2C(CCC3(C)C(=O)CCC23)C2(C)C=CC(=O)C=C12 (configuration not stated) [Exemestane] | 166 ± 17 | 103 | 101 ± 14 | 124 | 150 ± 6.5 | 124 | 159 ± 17 | 128 ± 28 | 151 ± 15 |  |  |  |  |
| Cc1cccc(C(C)c2cnc[nH]2)c1C (configuration not stated) [Dexmedetomidine] | 129 ± 5.7 | 106 | 90.4 ± 10 | 105 | 103 ± 16 | 148 | 92.7 ± 0.94 | 106 ± 9.5 | 120 ± 5.1 |  |  |  |  |
| C=CCN1CCC23c4c5ccc(O)c4OC2C(=O)CCC3(O)C1C5.Cl (configuration not stated) [Naloxone HCl] | 124 ± 20 | 125 | 101 ± 18 | 93.5 | 130 ± 23 | 112 | 74.1 ± 13 | 86 ± 15 | 91.4 ± 2.9 |  |  |  |  |
| CCCCCCCCCCCC[N+](C)(C)CCOc1ccccc1.[Br-] [Domiphen Bromide] | 34.9 ± 13 | 48.7 | 24.1 ± 1.5 | 50.1 | 41.3 ± 10 | 46.4 | 27.6 ± 1.8 | 44 ± 14 | 28.4 ± 4.7 | 88.5 | 80.4 | 81.7 | 57.1 |
| Cc1ccc(-n2nccn2)c(C(=O)N2CCN(c3nc4cc(Cl)ccc4o3)CCC2C)c1 (configuration not stated) | 136 ± 9.6 | 88 | 39.5 ± 27 | 93.5 | 101 ± 34 | 101 | 91.9 ± 10 | 118 ± 22 | 136 ± 3.4 |  |  |  |  |
| Cc1cc(C(C#N)c2ccc(Cl)cc2)c(Cl)cc1NC(=O)c1cc(I)cc(I)c1O (configuration not stated) [Closantel] | 29.4 ± 6.5 | 104 | 17.7 ± 1.8 | 85.7 | 37 ± 7.8 | 105 | 61.5 ± 2.6 | 37.6 ± 13 | 87.6 ± 4 | 88.8 | 91.3 | 105 | 82.7 |
| CC(C)N(CCNC(=O)CN1CCCC1=O)C(C)C [Pramiracetam] | 85.1 ± 58 | 155 | 101 ± 9.4 | 110 | 120 ± 2.3 | 129 | 108 ± 2.9 | 119 ± 11 |  |  |  |  |  |
| NCCC(O)(P(=O)([O-])O)P(=O)([O-])O.[Na+].[Na+] [Pamidronate Disodium] | 85.1 ± 9.1 | 82.9 | 86.9 ± 2.1 | 80.8 | 95.2 ± 14 | 59.9 | 76.4 ± 15 | 75 ± 21 | 92.4 ± 13 |  |  |  |  |
| Cc1cc(C(C#N)c2ccc(Cl)cc2)c(Cl)cc1NC(=O)c1cc(I)cc(I)c1[O-].[Na+] (configuration not stated) [Closantel Sodium] | 34.4 ± 1.9 | 114 | 17.978 ± 0.0048 | 93.2 | 35.4 ± 2.9 | 96.3 | 68.1 ± 7.7 | 44.6 ± 10 | 52.7 ± 0.69 | 93.1 | 90.9 | 106 | 88.2 |

Reference: the supplement of paper PMC6992640
